ADAM10 inh = ADAM10 inhibition, QFRET primary screen; 370,000 tested, 0.62% active; O14672; recombinant ADAM10, EDANS/DABCYL FRET peptide cleavage, 3 h; inhibition, % at 7 µM;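 active = inhibition above a per-campaign cutoff equal to the mean of compounds falling between control-based bounds plus 3 SD, cut at about 20% in these data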;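 note: 0% = DMSO wells while the 100% control is not disclosed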
Target sequence (O14672 214-748 limits assumed): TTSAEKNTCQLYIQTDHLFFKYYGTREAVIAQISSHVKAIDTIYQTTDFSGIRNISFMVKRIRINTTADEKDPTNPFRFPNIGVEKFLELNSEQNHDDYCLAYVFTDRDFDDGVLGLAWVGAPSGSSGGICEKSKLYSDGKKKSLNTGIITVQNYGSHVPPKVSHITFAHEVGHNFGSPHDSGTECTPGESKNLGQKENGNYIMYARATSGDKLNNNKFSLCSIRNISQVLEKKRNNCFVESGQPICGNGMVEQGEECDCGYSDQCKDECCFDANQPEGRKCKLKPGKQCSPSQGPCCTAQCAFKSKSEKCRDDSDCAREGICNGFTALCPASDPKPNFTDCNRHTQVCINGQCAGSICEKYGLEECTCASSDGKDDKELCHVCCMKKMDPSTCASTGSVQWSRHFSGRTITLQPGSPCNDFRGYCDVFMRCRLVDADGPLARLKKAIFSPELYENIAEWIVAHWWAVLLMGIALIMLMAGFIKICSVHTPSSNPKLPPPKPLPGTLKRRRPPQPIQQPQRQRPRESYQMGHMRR
ADAM17 inh = ADAM17 inhibition, QFRET primary screen | recombinant ADAM17, EDANS/DABCYL FRET peptide cleavage | AID 720648 | 370,000 tested, 0.83% active | P78536 | inhibition, % at 6.95 µM;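 active = inhibition above the mean of compounds lying between control limits plus 3 SD, set per campaign, cut at about 8.5% in these data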;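 note: 0% = DMSO-only wells as the low control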
NR3A LBD binder = modulates the human NR3A ligand-binding domain; NR3A LBD differential scanning fluorimetry, Tm shift; 0% = protein alone, 100% = glycine-bound protein; Tm shift relative to glycine control, % at 25 µM; 340,000 tested, 2.5% active;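 active = melting temperature shift of at least 10% of the positive control shift, at one fixed dose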
FAS TE block = inhibitors of human fatty acid synthase thioesterase domain | inhibition, % at 15 µM | 360,000 tested, 0.67% active | P49327 | recombinant FAS-TE, OMFH fluorogenic substrate, fluorescence endpoint;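 active = compounds whose normalised, plate-corrected inhibition of enzyme fluorescence in the single-dose primary screen is 50% or more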;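 note: 0% = DMSO with enzyme and 100% = substrate without enzyme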
KLK7 zymogen act = activators of human kallikrein-7 zymogen; P49862; purified proKLK7, EDANS-DABCYL substrate fluorescence; 100% is mature enzyme control, 0% vehicle; activation, % at 7 µM; 370,000 tested, 0.9% active; AID 652039;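 active = activation above the mean of all tested compounds plus 3 SD, computed per campaign excluding outliers beyond control limits, cut at about 13% in these data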
FAS-TE inh conf = confirmation of human fatty acid synthase thioesterase inhibitors; shares compounds with FAS TE block; recombinant FAS-TE, OMFH fluorogenic substrate, fluorescence; AID 624325; 2,300 tested, 45% active; inhibition, % at 15 µM;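 active = compounds inhibiting the enzyme by at least 50% at 15 µM in any one of the replicates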;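 note: 0% = enzyme with DMSO only and 100% = wells lacking enzyme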
* = called active by the depositor; i = inactive; · = no result shown. Most compounds without a hit are left out; they make up all but 4.6% or so of the library.

SMILES | ADAM10 inh | ADAM17 inh | NR3A LBD binder | FAS TE block | KLK7 zymogen act | FAS-TE inh conf
Cc1cc(C(=O)NC2CC(C)(C)Cc3c2cnn3-c2cccc(F)c2)n(C)n1 (centres undefined) | -16 | 0 | -1 | 1 | -1 | ·
O=C(O)c1cccc(NC(=S)NC(NC(=O)c2ccco2)C(Cl)(Cl)Cl)c1 (centres undefined) | -13 | -2 | 2 | -2 | 0 | ·
CCc1ccc2oc(=O)cc(CN3CCN(Cc4ccccc4)CC3)c2c1 | -13 | -4 | -1 | 15 | 1 | ·
COc1ccc(NC(=O)/C(=C\c2ccc(OS(=O)(=O)c3ccc(C)cc3)cc2)NC(=O)c2ccccc2)cc1 | -2 | -3 | -1 | 54* | -6 | 15
O=[N+]([O-])c1ccc(Cl)c(/C=N/Nc2nc(N3CCOCC3)nc(N3CCOCC3)n2)c1 | 2 | -5 | 3 | 51* | 0 | 5
CC(C)c1ccc(S(=O)(=O)c2nnn3c2nc(NCC2CCCO2)c2ccccc23)cc1 (centres undefined) | · | · | -4 | 74* | · | 80*
O=C(CN1CC(c2ccccc2)CC1=O)N/N=C/c1cc(Br)ccc1O (centres undefined) | -106 | -29 | -4 | 69* | -64 | 85*
O=C(Cc1ccccc1)Nc1ccccc1Sc1ccccc1 | 6 | 0 | 6 | 19 | 0 | ·
CN1C[C@H](C(=O)N[C@]2(C)O[C@@]3(O)[C@@H]4CCCN4C(=O)[C@H](Cc4ccccc4)N3C2=O)CC2c3cccc4[nH]cc(c34)C[C@H]21 (some centres undefined) | -8 | -7 | -2 | 56* | 1 | 52*
Cc1nc(N2CCN(c3ccccn3)CC2)c2c(C)c(C(=O)Nc3c(C)cc(Br)cc3C)sc2n1 | 7 | -2 | 1 | 73* | -1 | 15
Cc1nc2ncnn2c(N2CCN(C(c3ccccc3)c3ccccc3)CC2)c1C | 12 | 3 | -6 | 17 | 0 | ·
COc1ccc(OC)c(S(=O)(=O)Nc2ccc(C(N)=O)cc2)c1 | 0 | -2 | 2 | -7 | 0 | ·
N#C/C(=C\c1cccc([N+](=O)[O-])c1)C(=O)NCc1ccc(Cl)cc1 | 5 | -1 | -11 | 74* | 0 | 77*
C[C@@H]1COc2cc(N3CCCC3)ccc2S(=O)(=O)N1 | -13 | -4 | · | · | 1 | ·
CC(=O)c1cc(-c2cc(C(=O)O)cc([N+](=O)[O-])c2)c(=O)n2c1CCC2 | 0 | 3 | · | · | 0 | ·
CCOCCCNC(=O)C1(O)c2cc(Br)ccc2NC(=O)N1c1cccc(OC)c1 (centres undefined) | 0 | -1 | -1 | -2 | 0 | ·
COc1ccccc1-c1cccc2[nH]c3c(c12)CCN1C(=O)[C@H]2[C@H](C)ON(C)[C@H]2C[C@@H]31 | i | -227 | · | · | -41 | ·
COc1ccc(-n2c(COc3ccc(Cl)cc3)nnc2SCC(=O)Nc2ccc3c(c2)OCO3)cc1 | 7 | 5 | · | · | 1 | ·
CCC1CCCCN1S(=O)(=O)c1ccc(NC(=O)c2nc(S(C)(=O)=O)ncc2Cl)cc1 (centres undefined) | -8 | -4 | -8 | 60* | 4 | 66*
COc1ccc2c(c1)OC[C@H]1[C@H]2N2C(=O)c3ccc(F)cc3NC(=O)[C@@]2(C)[C@H]1c1ccccc1 | 19 | 9.1* | 4 | 84* | -2 | 42
O=C(NCCCCc1ccccc1)c1cccc([N+](=O)[O-])c1 | -7 | -2 | -11 | 54* | 0 | 65*
CNc1ncn(-c2c(C)cccc2C)c(=O)n1 | 13 | 3 | · | · | 0 | ·
CC(C)(C)c1ccc(OCCC(=O)OCC(=O)NCc2ccccc2)cc1 | 8 | 3 | 2 | 65* | 0 | 67*
Cc1c(C)c2c(OCC(=O)NCc3ccco3)cc3c(c2oc1=O)CCC(C)(C)O3 | -272 | -64 | 0 | -5 | -2 | ·
Cc1c(Cl)c(=O)oc2cc(OCC(=O)NCc3cccs3)ccc12 | -314 | -99 | -1 | 57* | -3 | 11
COc1ccc(C(C)(C)C)cc1NC(=O)c1cc(S(=O)(=O)N(C)C)ccc1N1CCCC1 | 8 | 3 | 10 | 68* | -2 | 24
COC(=O)[C@]12C[C@H](CC(=O)N3CCCCC3)C(=O)N(CCc3ccc(OC)c(OC)c3)C1=C[C@H](C1CCCC1)O[C@@H]2C | 6 | 3 | · | · | 1 | ·
